Assay results reported in ChEMBL document CHEMBL3433997, “St. Jude Leishmania screening dataset” (2016).
Where “and” joins values, the source holds several entries; their conditions need not be identical. Equal entries are not always repeated.

Legend:
Type in all cases: functional
[1] = biological target: Solute carrier family 2, facilitated glucose transporter member 1 (Homo sapiens) (UniProt P11166); assay: ST_JUDE_LEISH: Cytotoxicity at 2uM final concentration against transgenic Leishmania Mexicana promastigotes LmGLUT1 that are glucose transport deficient and complemented with the human glucose transporter GLUT1. Activity is measured by DNA content using SYBR green in vitro
[2] = biological target: Hexose transporter 1 (Plasmodium falciparum) (UniProt O97467); assay: ST_JUDE_LEISH: Cytotoxicity at 2uM final concentration against transgenic Leishmania Mexicana promastigotes LmPfHT that are glucose transport deficient and complemented with the Plasmodium falciparum hexose transporter. Activity is measured by DNA content using SYBR green in vitro
[3] = biological target: Glucose transporter (Leishmania mexicana) (UniProt O61059); assay: ST_JUDE_LEISH: Cytotoxicity at 2uM final concentration against transgenic Leishmania Mexicana promastigotes LmGT2 that are glucose transport deficient and complemented with the L. Mexicana glucose transporter 2. Activity is measured by DNA content using SYBR green in vitro

Sequence of Solute carrier family 2, facilitated glucose transporter member 1 (Homo sapiens) (P11166 whole entry): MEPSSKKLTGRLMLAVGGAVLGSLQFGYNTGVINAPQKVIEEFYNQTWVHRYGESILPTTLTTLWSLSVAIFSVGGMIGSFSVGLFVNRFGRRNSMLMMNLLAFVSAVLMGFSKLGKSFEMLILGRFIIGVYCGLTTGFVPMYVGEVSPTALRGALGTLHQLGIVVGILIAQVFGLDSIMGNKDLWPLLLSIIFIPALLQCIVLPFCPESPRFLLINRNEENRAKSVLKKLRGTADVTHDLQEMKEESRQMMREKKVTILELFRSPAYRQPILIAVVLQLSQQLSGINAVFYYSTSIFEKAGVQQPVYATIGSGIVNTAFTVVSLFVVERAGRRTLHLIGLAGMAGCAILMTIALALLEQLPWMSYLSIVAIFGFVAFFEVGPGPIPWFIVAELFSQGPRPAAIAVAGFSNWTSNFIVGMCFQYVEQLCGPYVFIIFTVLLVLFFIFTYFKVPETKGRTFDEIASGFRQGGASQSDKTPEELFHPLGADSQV

SMILES	inhibition [1]	inhibition [2]	inhibition [3]
COc1ccc(CCNCCCCCCNCCc2ccc(Cl)cc2)c(Cl)c1OC	73.4%	16.7%	102%
CCC(CC(NCCCCNC(=O)c1ccc(NC(=O)c2ccc(Cl)cc2)cc1)c1ccccc1)c1ccccc1OC (stereo unspecified)	1.72% and 1.8%	1.83% and 1.71%	1.46% and -1.08%
Cc1cc(N(C)C)nc(Nc2ccc(NC(=O)c3ccc(F)cc3)cc2)n1	5.57%	8.06%	3.85%
CCOc1ccc(NC(=O)c2ccc(NCCCN3CC(C)CC(C)C3)c([N+](=O)[O-])c2)cc1 (stereo unspecified)	2.9%	0.9%	1.09%
CN1CCC(Oc2ccc(CN3CC[C@H](NC(=O)c4ccc(F)c(F)c4)C3)c3ccccc23)C1 (stereo partly specified)	1.65%	1%	2.7%
CNCCNCc1cccc(-c2ccc(-c3nc4cccc(C)c4[nH]3)s2)c1	-0.6%	0.01%	-0.03%
O=C(NC(Cc1ccccc1)C(=O)O)c1cc(=O)c2ccccc2o1 (stereo unspecified)	0.32%	1.17%	0.99%
O=C(NCCCCN1CCCC2c3cccc(O)c3CCC21)c1ccc(-c2ccccc2)cc1 (stereo unspecified)	0.9%	-0.26%	-0.23%
O=C(/C=C/c1ccc(C(F)(F)F)cc1)N1CCC(CCN2CCC(c3c[nH]c4ccccc34)CC2)CC1	16.8%	9.28%	3.39%
O=S(=O)(Nc1ccc(-c2ccc(CN3CCCC3)cc2)cc1)c1cccc2cccnc12	78%	85.2%	71.7%
CCc1n[nH]c(C(=O)Nc2cccc(N3CCCC3)c2)c1C	0.38%	1.73%	-1.36%
c1ccc2[nH]c(-c3ccc(-c4ccc(CN5CCCCC5)cc4)s3)nc2c1	0.97%	0.62%	-0.34%
